Screens as filed in PubChem.
A selection: hits, their analogues and other compounds. The true share with any hit is near 11%.
HCV inhibitor = inhibitors of hepatitis C virus infection | Potency, µM (titrated, usually from 41.8 µM), most hits filed as inhibitors | Huh7.5.1 HCVcc-Cre infection, luciferase reporter, 44 h | AID 651820 | 340,000 tested, 3.4% active
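HCVcc-Cre virus at an moi near 0.5 was added right after compound to cells cultured 4 h from seeding (1,000 cells/well). Luciferase activity was determined 44 h later, 15 min after substrate addition at RT.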
Vaccinia Venus = inhibitors of vaccinia virus (Venus reporter); Vaccinia virus Venus reporter expression, fluorescence; Potency, µM (series often up to 36.5 µM), hits mostly inhibitors; 330,000 tested, 0.46% active; AID 720580; calls by dose curve; tested in A549 cells; note: nearly all actives have a fitted effect of over 30% in size
Pf growth 96h = P. falciparum growth inhibition at 96 hour, primary screen for plastid delayed-death inhibitors; P. falciparum luciferase reporter growth, 96 h; 320,000 tested, 6.9% active; Potency, µM (top dose mostly 28.7 µM), actives largely listed as inhibitors; AID 504834
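Erythrocytes infected with luciferase-expressing P. falciparum were dispensed at 2% hematocrit and 0.05% parasitemia (final), then incubated with compounds 96 hours at 37 C in 5% CO2. Luminescence after detection reagent addition reported growth.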
VACV mCherry inh = vaccinia inhibition (mCherry reporter); Vaccinia virus mCherry reporter infection, fluorescence; Potency, µM (top dose mostly 36.5 µM), hits mostly inhibitors; 310,000 tested, 0.63% active; calls by dose curve; tested in A549 cells; note: nearly all actives have a fitted effect of over 35% in size
NS1 function inh = influenza NS1 inhibition. Potency, µM (series often up to 46.1 µM). 270,000 tested, 0.4% active; calls by dose curve; note: actives are rising curves; nearly all actives have a fitted effect of over 50% in size
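Growth recovery, yeast-based: influenza A NS1 expressed in S. cerevisiae causes slow growth, and suppressors are detected by OD600. The parent strain without NS1 is used as positive control.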
Pf growth 48h = inhibits P. falciparum growth in the first generation, 48 h | P. falciparum luciferase growth in erythrocytes, 48 h | Potency, µM (doses to about 28.7 µM), actives largely listed as inhibitors | 310,000 tested, 5.9% active | AID 504832
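Growth was read as firefly luciferase luminescence after a 48 h, 37 C, 5% CO2 exposure of compounds to reporter-bearing P. falciparum cultures (0.1% parasitemia, 2% hematocrit final) in Albumax-supplemented RPMI 1640.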
Numbers stand for hits; i = inactive; ? = inconclusive; nt = no result given; [ ] = dose if it differs, or a comment. Unless noted, calls come from the whole dose curve; as a rule, active = well fitted inhibition curve with a large enough effect; inconclusive = small, poorly fitted or top-dose-only effect, or another doubt; inactive = no such curve, though single readings can be large or run the other way.

SMILES | HCV inhibitor | Vaccinia Venus | Pf growth 96h | VACV mCherry inh | NS1 function inh | Pf growth 48h
O=C(CN1C(=O)COc2ccccc21)NNC(=O)Nc1ccccc1F | i | i | i | i | i | i
CC1CCCCC12NC(=O)N(CC(=O)Nc1sc3c(c1C(N)=O)CCC3)C2=O (configuration not stated) | i | i | 10µM | nt | i | nt
Cc1cc(C)c(S(=O)(=O)N2CCCC(C(=O)NCCC3=CCCCC3)C2)c(C)c1 (configuration not stated) | i | nt | ? | nt | i | ?
COc1n[nH]c(C(=O)Nc2cc(Cl)ccc2Cl)c1[N+](=O)[O-] | i | i | 4.7µM | i | i | ?
O=C(NC1CCCCC1)C(c1ccncc1)N(Cc1ccc2c(c1)OCO2)C(=O)C(F)(F)F (configuration not stated) | i | i | 2.08µM | i | i | 9.28µM
COc1ccc(OC)c(NC(=O)CCN2CC(C)OC(C)C2)c1 (configuration not stated) | i | nt | 1.85µM | nt | i | i
Oc1ccccc1-c1nc2c3ccccc3c3ccccc3c2[nH]1 | ? | nt | ? | nt | i | 9.3µM
CCC(NC(=O)Nc1ncccc1C)(C(F)(F)F)C(F)(F)F | i | i | i | nt | i | i
c1ccc(CNc2nc(-c3cccnc3)nc3ccccc23)cc1 | ? | nt | 8.28µM | nt | i | 9.28µM
Cc1c(C#N)c(SCC(N)=O)nc2c1CCCC2 | i | i | 9.3µM | nt | ? | i
COc1ccc(CCNc2nc(-c3cccnc3)nc3ccccc23)cc1OC | 10µM | ? | ? | i | i | 14.7µM
CC(C)=NNC(=O)c1c(O)c2ccccc2[nH]c1=O | i | nt | i | nt | i | i
O=C(OCC(=O)N1CCN(C(=O)c2ccco2)CC1)c1ccc(S(=O)(=O)N2CCCCC2)cc1 | i | i | nt | nt | i | i
CCOc1ccccc1Nc1cc(C)c2cccc(C)c2n1 | 7.9µM | i | i | i | i | i
COc1ccc(C(=O)NC(CC(=O)O)c2cc([N+](=O)[O-])ccc2Cl)cc1 (configuration not stated) | i | i | i | i | nt | i
O=C(Nc1nc2ccccc2[nH]1)c1ccccc1OC(F)F | i | i | i | i | i | i
CCN(CC)S(=O)(=O)c1ccc(-c2nnc(SCC(=O)N3CCOCC3)o2)cc1 | i | 3.5µM | 8.3µM | 2.5µM | i | ?
O=C(CSc1n[nH]c(=O)[nH]c1=O)Nc1c(Cl)cc(Cl)cc1Cl | i | i | nt | i | nt | nt
COc1ccc(-c2sc3ccc(N4CCOCC4)cc3c2C#CC(C)(C)O)cc1 | ? | i | 2.62µM | i | nt | ?
O=S(=O)(CCc1ccncc1)Cc1ccc2c3c(cccc13)CC2 | i | nt | i | nt | i | i
CCC1Nc2ncnc(N3CCCCC3)c2N(Cc2ccccc2)C1=O (configuration not stated) | i | i | ? | i | nt | ?
O=C(/C=C/c1ccccc1)CC(=O)c1ccccc1O | 11.2µM | nt | ? | nt | i | i
O=C(COc1ccccc1O)Nc1ccc(Cl)cc1 | i | ? | nt | ? | i | i
CCCC(C(=O)OCC)P(=O)(c1ccccc1)c1ccccc1 (configuration not stated) | i | i | ? | ? | ? | nt
COC(=O)c1[nH]c2c(c1C)C(=O)CC(c1cc(OC)c(OC)c(OC)c1)C2 (configuration not stated) | 10µM | nt | i | nt | i | ?
SMILES | HCV inhibitor | Vaccinia Venus | Pf growth 96h | VACV mCherry inh | NS1 function inh | Pf growth 48h
COc1cc2c(cc1OC)C(c1cccs1)N(C(=O)c1ccncc1)CC2 (configuration not stated) | i | i | ? | i | nt | ?
CCN(CC)C(=O)COc1coc(CN2CCN(c3ccccc3)CC2)cc1=O | i | i | 10.4µM | i | i | i
Nc1nc2c(-c3ccc(Br)cc3)nnn2c2ccccc12 | i | nt | i | nt | i | i
Cc1c(Cl)cccc1NC(=O)Cn1nc(C)n2cccc2c1=O | i | i[7.34 µM] | i | i[7.34 µM] | i | i
CC1CC1C(=O)Nc1nc(-c2ccc(Cl)s2)cs1 (configuration not stated) | ? | i | i | ? | nt | i
COc1nc(N2CCOCC2)nc(-n2cccc2)n1 | 0.89µM | nt | ? | nt | i | i
